# The list is a sample of the results.
# aSyn 5UTR act – Activators via SNCA 5'UTR binding, MLPCN; alpha-synuclein 5'UTR reporter, activators screen; activity score, % (tested at 7.5 µM), hits read low; 7.1% of 300,000 active; AID 1814, 2009; in the data active = activity score below about -60%
# Numbers stand for hits; – = inactive.
SMILES,aSyn 5UTR act
O=C(Nc1ccc(N2CCCCC2)cc1)c1ccc(F)cc1,-80
CCc1ccc2c(c1)C1(NN=C(c3cccc4ccccc34)S1)C(=O)N2 (stereo not drawn),–
COc1ccc(/C=C2\N=C(SC)N(c3ccccc3OC)C2=O)cc1,-66.3
Cc1csc(NC(=O)c2ccc3c(c2)OCO3)n1,-81.0
Cc1nn(-c2ccccc2)cc1C(=S)Nc1ccccc1,-171
S=C(Nc1ccc2nsnc2c1)NC1CCCCC1,-163
N#C/C(=C\c1cccnc1)c1nc2ccccc2[nH]1,-86.0
COc1cc(OC)cc(C(=O)Nc2ccccc2C(=O)N2CCCC2)c1,-123
O=C(Nc1ccc(NC(=O)C2CC2)nc1)c1ccco1,-121
CC(C)(C)c1ccc(-c2noc(CCC(N)=O)n2)cc1,–
CCC(C)c1ccc2oc(-c3ccc(NC(=O)Cn4cnc5c(=O)n(C)c(=O)n(C)c54)cc3)nc2c1 (stereo not drawn),-114.5
O=C(CSc1nnc(NC(=O)c2ccccc2Cl)s1)Nc1ccc2c(c1)oc1ccccc12,-143.6
CC(=O)N1CCN(S(=O)(=O)c2cccc(C(=O)Nc3ccc(C)cn3)c2)CC1,-71.4
O=C(Nc1ccsn1)c1ccc(Cl)cc1Cl,-162
Oc1cccc(/C=N\Nc2nncc(-c3ccccc3)n2)c1,-210.2
Fc1cccc2sc(Nc3nc4cc5c(cc4s3)OCO5)nc12,-222
O=C(Cc1ccccc1F)Nc1nc(-c2ccc(F)c(F)c2)cs1,-85
CCOc1cccc(C(=O)NC(=S)Nc2cccnc2)c1,-142
Cc1ccc2c(c1)C(N1CCCC1=O)CC(c1ccco1)N2 (stereo not drawn),-171
CCOc1ccc(/C=C/C(=O)Nc2ccccc2C(F)(F)F)cc1,-76.3
COCC(=O)Nc1ccccc1C(=O)Nc1ccc(OC)cc1,-90
Cc1cc(C(=O)Nc2cccc(-c3ccc(N4CCOCC4)nn3)c2)ccc1[N+](=O)[O-],-110
O=C(COC(=O)c1ccccc1[N+](=O)[O-])c1ccc(C2CCCCC2)cc1,-76
N/C(=N\OC(=O)Cc1ccc(-c2ccccc2)cc1)c1ccccn1,-66
O=C(Nc1nc(-c2ccccc2)ns1)c1cccs1,-272
SMILES,aSyn 5UTR act
CCOC(=O)c1cccc(NC(=O)c2ccc3c(c2)OCO3)c1,-126
O=C(COC(=O)/C=C/c1cccs1)Nc1nc(-c2cccc(Br)c2)cs1,-79
CC1=C(CO)C(=O)OC([C@@H](C)C2CC[C@H]3C4C[C@H]5O[C@]56[C@@H](O)C=CC(=O)[C@]6(C)C4CC[C@]23C)C1 (stereo partly drawn),-91
O=C(NC(=S)NC1CCCCC1)c1ccccc1,-95
O=C(/C=C/c1ccc(Cl)c(Cl)c1)Nc1cccnc1,-101.5
Cc1ccc(OC(=O)c2ccc3nc(C)sc3c2)cc1,-76
Nc1ccn([C@@H]2O[C@H](CO)[C@@H](O)C2O)c(=O)n1 (stereo partly drawn),–
COc1ccc(C(=O)Cc2nnc(C)s2)cc1,-98.6
Cc1cc2ncc(-c3cccc(Cl)c3)cn2n1,-117.3
CC(=O)c1cnc2cc(-c3ccccc3)nn2c1C,-167
Cc1ccc(NC(=O)/C=C/c2ccc(Cl)cc2)nc1,-158
O=C(NCCc1ccccc1)c1c(O)c2ccccc2[nH]c1=O,-119
O=c1c(/C=C(\O)c2ccccc2)nc2ccccc2n1-c1ccccc1,-127
CN1CCN(C(=O)CCCN2C(=O)/C(=C/c3cccc(Br)c3)SC2=S)CC1,-218
Cc1cc(N)c2cc(NC(=O)/C=C/c3ccccc3Cl)ccc2n1,–
O=C(NC1CCCCCC1)C(=O)NC1CCCC1,-67
O=C(c1ccc(F)cc1)c1ccc(N2CCCCC2)cc1,-145
CCN1CCN(Cc2ccc(NC(=O)c3ccc(C)c(NC(=O)c4ccno4)c3)cc2C(F)(F)F)CC1,–
O=C1NCCc2c1[nH]c1ccc([N+](=O)[O-])cc21,–
O=C(Nc1ccc2c(c1)OCO2)N1CCN(c2ccccc2)CC1,-195
O=C(/C=C/NNC(=O)c1ccc(Cl)cc1)c1ccccc1,-77
Cc1ccc(CNC(=O)Nc2cccc(C)c2)cc1,-117
CCOc1ccccc1NC(=O)Nc1ccc2c(c1)OCO2,-85
Clc1ccc(C#Cc2cccnc2)cc1,-187
C=CCSc1nnc(-c2ccc([N+](=O)[O-])cc2)o1,-140
SMILES,aSyn 5UTR act
Cc1cc(=O)c2cc3nc(-c4cccnc4)oc3c(Br)c2o1,-67.4
CC(SCc1ccccc1)C(=O)Nc1ccc2c(c1)OCO2 (stereo not drawn),-66
O=C(COC(=O)c1ccccc1[N+](=O)[O-])c1ccc2c(c1)OCO2,-187
Cc1csc(NC(=O)Nc2ccc(Cl)cc2)n1,-114.8
COC(=O)c1cc(-c2ccc(C)cc2)n[nH]1,-106.3
CCOC(=O)c1sc2nc(NC(=O)C(C)(C)C)sc2c1C,-134.6
O=C(N/N=C/c1c[nH]c2ccccc12)c1ccc(Cl)cc1,-77
O=C(COc1cccc2c1CCNC2=O)Nc1cccc(C(F)(F)F)c1,-84
CC(=O)c1ccc(NC(=O)c2ccc(C)c(Br)c2)cc1,-125
COc1cc2oc3ccccc3c(=O)c2cc1OC,-119.6
CCN(CC)c1ccc(/C=C/c2ccc3ccc(OC)cc3[n+]2CC)cc1,-87
O=C(Nc1ccc2c(c1)OCO2)c1ccc2nc[nH]c2c1,-112
CC(C)N1CN=C(Nc2nc3ccccc3o2)NC1,-70
O=C(NCCCc1ccccc1)c1ccccc1O,-140
Cn1ncc([N+](=O)[O-])c1C(=O)Nc1ccc(-c2nc3ccccc3o2)cc1,-129.5
O=C(N/N=C\c1c(O)ccc2ccccc12)c1ccc(Cn2cccn2)o1,–
COc1ccc(N/N=C(C)/C(=N/O)C(=O)Nc2ccccc2)cc1,-87
O=C(NCc1ccccc1)c1c(Cl)nc(Cl)c(Cl)c1Cl,–
Nc1nc(Nc2ccccc2F)nc(N2CCCC2)c1[N+](=O)[O-],-131.5
O=C1c2ccccc2C(Nc2ccc3c(c2)OCCO3)N1Cc1ccc2c(c1)OCO2 (stereo not drawn),-72
COc1ccc(CC2(CO)COc3ccccc3C2=O)cc1 (stereo not drawn),-64
CCOc1ccc(C(=O)CCCC(=O)c2ccc(OCC)cc2)cc1,-82
COc1ccccc1CC(=O)Nc1cc2oc3ccccc3c2cc1OC,-129.2
O=C(Nc1cccc2cccnc12)c1cc(F)c(F)cc1Cl,-74
O=C(/C=C/c1ccco1)Nc1nc(-c2ccc(F)c(F)c2)cs1,-100
SMILES,aSyn 5UTR act
Nc1[nH]n(-c2ccccc2)c(=O)c1N=Nc1ccc2ncsc2c1,-77.8
O=C(Nc1ccc2c(c1)OCO2)N1CCN(c2ccc(F)cc2)CC1,-122
COc1cc(/C=N/N2CCOCC2)ccc1OCc1ccc(Cl)cc1,-66.4
O=C(Nc1cccc(-c2cnc3ccccc3n2)c1)c1cccc(NC(=O)c2ccco2)c1,-95
COc1ccc(/C=C2\SC(N3CCCCC3)=NC2=O)cc1,-92.4
Cn1c(-c2ccc(F)cc2)cnc1NCc1ccccc1F,-66.1
CC(C)(C)c1ccc(NC(=O)Nc2ccc(F)cc2)cc1,-245
O=C(Nc1ccc(-c2nc3ccccc3s2)c(O)c1)C1=COCCO1,-79.8
Cc1ccc(-c2csc(NC(CO)c3nc4ccccc4n3CCOCCO)n2)cc1 (stereo not drawn),-71
Cc1ccc2c(c1)COc1c3ccc(C(=O)N4CCOCC4)cc3nn1-2,-113
Cc1cc(C(=O)Nc2ccc3c(c2)OCO3)cs1,-233
CCCCOc1ccc(C(=S)N2CCC(C(N)=O)CC2)cc1,-86
COc1ccc(/C=C/C(=O)Nc2ccccc2C(F)(F)F)cc1,-141.3
O=C(Nc1ccc(Cl)cc1)OCc1cncs1,-119
Cc1cc(NC(=O)CSc2nc3ccsc3c(=O)n2Cc2ccccn2)n[nH]1,-78.7
N#Cc1ccc(C(=O)NC2=NCCS2)cc1,-141
Cc1c(-c2ccc(Br)cc2)nc2ccccn12,-181
Cc1ccc(NC(=O)O/N=C/c2ccc(F)cc2)cc1,-131
O=C(NC1CC1)c1c(O)c2ccccc2[nH]c1=O,-68
CCOc1ccc2oc(C(=O)Nc3ccc(N4CCOCC4)cc3)c(C)c2c1,-69
Cc1ccc(SC(C)c2nc(-c3ccccc3)no2)cc1 (stereo not drawn),-98
COC(=O)c1ccccc1NC(=O)c1cc2ccccc2o1,-79
